Assay [1] is described as follows: qHTS assay to identify small molecule agonists of the RXR signaling pathway - cell viability counter screen (AID 1159529). Also: series mostly up to about 77 µM; nearly all actives have a fitted effect of over 50% in size. The gist of the method: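 Luminescence from CellTiter-Glo (30 min, RT) measured viability in the same wells as the beta-lactamase reporter readout. Cells: GeneBLAzer RXR-alpha HEK 293T, 2% charcoal-stripped FBS. Compound exposure 16 hr, 37 C.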

Assay [2] can be described thus: qHTS assay to identify small molecule antagonists of the retinoid acid receptor (RAR) signaling pathway - cell viability counter screen (AID 1159551). Also: nearly all actives have a fitted effect of over 35% in size. The gist of the method:
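In this counter screen, the RARE-luciferase line C3RL4 was exposed for 6 h at 37 C and 5% CO2 to compounds with retinol at 1 uM final. Cellular ATP, read by luminescence, served as the viability measure.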
For orientation: qHTS replaces the single test concentration by a dilution series.

Assay [3] is described as follows: qHTS assay to identify small molecule antagonists of the retinoic acid receptor (RAR) signaling pathway (AID 1159552; also: nearly all actives have a fitted effect of over 50% in size). The gist of the method: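 Luminescence from a RARE luciferase reporter in C3RL4 cells served as read-out. Cells received compounds together with 1 uM final retinol and incubated 6 hr at 37 C before detection reagent was added for 30 min at room temperature.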

A short description of assay [4]: qHTS assay to identify small molecule agonists of the retinoic acid receptor (RAR) signaling pathway (AID 1159553). Also: potency is read from the fitted curve at half-maximal effect. The gist of the method:
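In this cell-based screen, 1,000 C3RL4 cells per well were cultured overnight, dosed with test chemicals in DMSO for 6 hr, and assessed for RARE luciferase luminescence.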

Assay [5] can be described thus: qHTS assay to identify small molecule antagonists of the estrogen related receptor (ERR) signaling pathway from Tox21 library - cell viability counter screen (AID 1224834). Also: nearly all actives have a fitted effect of over 30% in size. Also: potency is read from the fitted curve at half-maximal effect. The gist of the method:
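Counter screen run in ERR cells (2,000 cells/well): cells pre-incubated 6 h, then treated with compounds for 17.5 h at 37 C. Fluorescence was read 30 min after CellTiter-Fluor addition.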

Assay [6] deals with Luciferin 4-monooxygenase (Photinus pyralis) (UniProt P08659). Briefly: qHTS assay to identify small molecule inhibitors of firefly luciferase (AID 1224835). Also: nearly all actives have a fitted effect of over 25% in size. Also: potency is read from the fitted curve at half-maximal effect. As to activity change, negative = inhibition: series mostly up to about 120 µM. The gist of the method:
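Biochemical qHTS: compounds run as interplate titrations against purified firefly enzyme, with D-luciferin and ATP each at its KM concentration. Light output recorded by CCD imaging.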

Assay [7] addresses Nuclear receptor subfamily 1 group I member 3 (Homo sapiens) (UniProt Q14994). In words: qHTS assay to identify small molecule agonists of the constitutive androstane receptor (CAR) signaling pathway (AID 1224839). Also: nearly all actives have a fitted effect of over 15% in size. Also: potency is read from the fitted curve at half-maximal effect. As to activation: series mostly up to about 92 µM. The gist of the method: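 Luminescence read-out (ONE-Glo, 30 min, room temperature) from double-stable HepG2-CYP2B6-hCAR cells exposed 24 h to 15-point compound series in presence of 0.75 uM PK11195 final.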

Assay [8] is described as follows: qHTS assay to identify small molecule antagonists of the estrogen related receptor signaling pathway with the pleiotropic PPARgamma coactivator (PGC) from Tox21 10K library - cell viability counter screen (AID 1224840; active = well fitted cell-killing curve with a large enough effect in the repeat runs, not every such curve was filed as active; also: nearly all actives have a fitted effect of over 40% in size). The gist of the method:
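Readout: fluorescence intensity from CellTiter-Fluor after 30 min at 37 C/5% CO2. Preceded by 17.5 h treatment of PGC/ERR cells with DMSO-dissolved compounds, added 6 h post-seeding.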

Assay [9] is described as follows: qHTS assay to identify small molecule antagonists of the estrogen related receptor signaling pathway with the pleiotropic PPARgamma coactivator (PGC) from Tox21 10K library (AID 1224841; call rule not given here; also: actives are mostly falling curves and most rising ones were filed inactive; nearly all actives have a fitted effect of over 50% in size; also: potency is read from the fitted curve at half-maximal effect; as to activity, negative = inhibition: series mostly up to about 92 µM). The gist of the method: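 One-Glo luminescence, measured after half an hour at room temperature, quantified reporter output of PGC/ERR cells. These had been plated at 2,000 per well, incubated 6 h, dosed with compounds in DMSO, then kept 18 h at 37 C.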

Assay [10] in a line: qHTS assay to identify small molecule agonists of the estrogen related receptor signaling pathway with the pleiotropic PPARgamma coactivator (PGC) from Tox21 10K library (AID 1224842). Also: nearly all actives have a fitted effect of over 15% in size. Also: potency is read from the fitted curve at half-maximal effect. The gist of the method:
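PGC/ERR reporter cell line, 2,000 cells per well, incubated 6 h at 37 C before 23 nL compound in DMSO was added. After 18 h at 37 C, One-Glo luminescence read following 30 min at room temperature.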

Assay [11] is described as follows: qHTS assay to identify small molecule agonists of the constitutive androstane receptor (CAR) signaling pathway - cell viability counter screen (AID 1224836). Also: series mostly up to about 92 µM; nearly all actives have a fitted effect of over 45% in size. The gist of the method: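 Viability read-out: CellTiter-Fluor fluorescence after 23 h compound exposure at 37 C/5% CO2 in double-stable HepG2-CYP2B6-hCAR cells, with PK11195 present at 0.75 uM final; compounds tested in 15-point titration.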

Assay [12] in a line: qHTS assay to identify small molecule antagonists of the constitutive androstane receptor (CAR) signaling pathway - cell viability counter screen (AID 1224837). Also: nearly all actives have a fitted effect of over 45% in size. Also: potency is read from the fitted curve at half-maximal effect. As to activity change, negative = cytotoxicity: series mostly up to about 92 µM. The gist of the method: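 CITCO at 50 nM final was added alongside compounds (15 concentrations) to double-stable hCAR/CYP2B6-2.2kb HepG2 cells. Following 23 hr at 37 C, cell viability was quantified by CellTiter-Fluor fluorescence intensity.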

The target in assay [13] is Nuclear receptor subfamily 1 group I member 3 (Homo sapiens) (UniProt Q14994). In words: qHTS assay to identify small molecule antagonists of the constitutive androstane receptor (CAR) signaling pathway (AID 1224838). Also: nearly all actives have a fitted effect of over 40% in size. The gist of the method: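 Inhibition of CITCO-driven (50 nM final) CYP2B6 reporter expression is measured in HepG2 cells stably carrying hCAR. Fifteen compound concentrations are applied for 24 h at 37 C, followed by luciferase luminescence.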
Sequence of Nuclear receptor subfamily 1 group I member 3 (Homo sapiens) (Q14994 whole entry, looked up): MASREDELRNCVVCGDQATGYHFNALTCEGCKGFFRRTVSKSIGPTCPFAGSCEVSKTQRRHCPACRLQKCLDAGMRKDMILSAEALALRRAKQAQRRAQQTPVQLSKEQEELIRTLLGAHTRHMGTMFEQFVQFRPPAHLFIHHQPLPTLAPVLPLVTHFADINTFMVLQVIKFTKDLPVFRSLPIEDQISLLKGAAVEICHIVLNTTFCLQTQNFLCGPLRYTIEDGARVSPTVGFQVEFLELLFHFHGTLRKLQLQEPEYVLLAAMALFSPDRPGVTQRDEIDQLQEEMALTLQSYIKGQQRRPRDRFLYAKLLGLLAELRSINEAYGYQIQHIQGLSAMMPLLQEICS

Structures are written as SMILES. Inconclusive results are not listed. A number with no mark means an inactive call. Calls of active or inactive are those of the source. Unless noted, calls follow the shape of the dose curve; as a rule, active = well fitted curve in the direction sought with a large enough effect in the repeat runs; inconclusive = weak or mixed curves; inactive = no such curve, though single readings can be large; an effect the other way counts as inactive or inconclusive.
% is scaled to controls: 0 for no effect and ±100 for the full control effect.

Sequence of Luciferin 4-monooxygenase (Photinus pyralis) (P08659 whole entry, looked up): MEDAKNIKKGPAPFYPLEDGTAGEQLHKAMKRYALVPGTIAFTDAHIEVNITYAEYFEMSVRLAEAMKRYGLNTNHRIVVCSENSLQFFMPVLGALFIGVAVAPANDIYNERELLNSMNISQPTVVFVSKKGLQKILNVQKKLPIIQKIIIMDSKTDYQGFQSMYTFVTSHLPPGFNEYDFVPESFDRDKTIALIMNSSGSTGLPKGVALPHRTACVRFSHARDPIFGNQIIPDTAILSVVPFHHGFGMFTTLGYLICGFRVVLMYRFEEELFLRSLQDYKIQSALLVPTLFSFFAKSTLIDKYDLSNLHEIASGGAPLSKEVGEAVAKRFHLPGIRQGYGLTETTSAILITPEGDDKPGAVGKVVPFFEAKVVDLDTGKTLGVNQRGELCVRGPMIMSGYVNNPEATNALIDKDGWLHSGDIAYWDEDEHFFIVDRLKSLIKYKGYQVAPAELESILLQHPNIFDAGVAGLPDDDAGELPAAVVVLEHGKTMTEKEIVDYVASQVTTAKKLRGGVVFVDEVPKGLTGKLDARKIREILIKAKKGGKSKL

As for `CC(=O)Oc1cccc2c1C(=O)c1c(OC(C)=O)cc(C(=O)O)cc1C2=O`, the Potency result in [1], in assay [4], in assay [6], in [7], in [8] and in assay [10] was “inactive” throughout. For the same compound, the compound was classed as inactive in assay [2] and in assay [3]. In addition, the values for the Potency in assay [5] and in [9] were 29.8 µM (active) and 21.1 µM (active), respectively.

For `CCCCOc1ccc(N)cc1`, the Potency result in assay [1], in assay [5], in assay [11], in [12], in [8] and in assay [9] was “inactive” each time. For the same compound, the result in [2] and in assay [3] was inactive.

As to `N#CCCCC(C#N)CCC#N` (centres undefined), the Potency result in assay [1], in assay [4], in [5], in assay [6], in assay [11] and in assay [12] was “inactive” throughout. Also, the Potency entry in assay [8] and in assay [9] was “inactive” throughout. The call in assay [2] and in assay [3] was inactive.

Take `Nc1ccc(-c2ccc(F)cc2)cc1`: the Potency entry in assay [1], in assay [5], in [11], in [12], in [8] and in assay [9] was “inactive” in each case. The call in assay [2] and in assay [3] was inactive. Besides, the Potency in [6] is 31.7 µM (active); in assay [7] it was 27.3 µM (active); in assay [10], 5.45 µM (active).

For the compound `COC(=O)/C=C/C(C)=C\C=C\C(C)=C\C=C\C=C(C)\C=C\C=C(C)\C=C\C(=O)O`, the Potency entry in assay [1], in [11], in [12], in [8], in [9] and in assay [10] was “inactive” each time. The result in assay [2] and in assay [3] was inactive. Besides, the Potency in assay [4] was 61.1 µM (active).

Consider `CC(C)(C)c1ccc(CCC=O)cc1`, for which the Potency entry in assay [1], in assay [4], in assay [5], in [11], in assay [12] and in assay [13] was “inactive” throughout. For the same compound, the Potency result in assay [7] and in assay [8] was “inactive” in each case. Further, the compound was called inactive in [2] and in assay [3].

As for `CCCCCCCCCCCCCCCCCCCl`, the activity change, negative = cytotoxicity is 3.39% [at 6.97 µM] in [1], -1.45% [at 8.39 µM] in [2] and 3.1% [at 8.39 µM] in assay [12]. For the same compound, the activity, negative = inhibition in assay [3] was -19.9% [at 8.39 µM]; in [9], 20.1% [at 8.39 µM]. Further, in [4], the activation is -0.984% [at 8.36 µM]. Further, the viability change, negative = cytotoxic in [5] was -0.218% [at 8.39 µM]; in assay [11], 3.36% [at 8.39 µM]; in [8] it was 10.7% [at 8.39 µM]. The activity change, negative = inhibition in [6] is 2.69% [at 10.5 µM].

Turning to `CCOc1cc(OCC)c(C(C)=O)cc1OCC`, the Potency entry in assay [1], in assay [4], in assay [6], in assay [13], in assay [9] and in assay [10] was “inactive” throughout. Moreover, the compound was classed as inactive in [2] and in assay [3]. The Potency in [5] is 30.1 µM (active); in assay [12] it was 26.8 µM (active); in assay [7], 23.9 µM (active).

Consider `CC(O)CN` (centres undefined), for which the Potency result in [1], in [4], in assay [5], in assay [6], in [11] and in assay [12] was “inactive” each time. Besides, the Potency entry in assay [8], in [9] and in [10] was “inactive” each time. Moreover, the result in assay [2] and in assay [3] was inactive.

With `C(/C=C/C=C/Nc1ccccc1)=Nc1ccccc1`, the Potency result in assay [1], in assay [4], in assay [5], in [6], in assay [11] and in assay [12] was “inactive” each time. The Potency result in [13], in assay [7] and in assay [8] was “inactive” in each case. Besides, the compound was called inactive in assay [2].

Take `CCc1cnc(C(=O)O)c(C(=O)O)c1`: the Potency result in assay [1], in [5], in [6], in [11], in [12] and in [13] was “inactive” in each case. Besides, the Potency result in assay [7] and in assay [8] was “inactive” throughout. In assay [2], the compound was classed as inactive.

Consider `O=C(Nc1ccc2c(c1)Cc1ccccc1-2)C(F)(F)F`, for which the Potency result in assay [1], in [5], in assay [11], in [12], in [13] and in assay [8] was “inactive” throughout. The outcome in assay [2] was inactive. Besides, the Potency is 6.86 µM (active) in [4], 6.33 µM (active) in assay [6] and 27.3 µM (active) in assay [7].
